Sampled rows, rich in hits. Any-hit rate of the full collection: about 2.6%.
Cruzain Triton: inhibitors of Trypanosoma cruzi cruzain with detergent | P25779 | purified cruzain, Z-FR-AMC fluorescence, 0.01% Triton | Potency, µM, without a hit: max response, negative = inhibition, actives largely listed as inhibitors | 200,000 tested, 0.43% active;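 note: plate controls were neutral wells for no effect and buffer without enzyme for full effect; nearly all actives have a fitted effect of over 40% in size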
Target sequence (P25779 123-467 limits assumed): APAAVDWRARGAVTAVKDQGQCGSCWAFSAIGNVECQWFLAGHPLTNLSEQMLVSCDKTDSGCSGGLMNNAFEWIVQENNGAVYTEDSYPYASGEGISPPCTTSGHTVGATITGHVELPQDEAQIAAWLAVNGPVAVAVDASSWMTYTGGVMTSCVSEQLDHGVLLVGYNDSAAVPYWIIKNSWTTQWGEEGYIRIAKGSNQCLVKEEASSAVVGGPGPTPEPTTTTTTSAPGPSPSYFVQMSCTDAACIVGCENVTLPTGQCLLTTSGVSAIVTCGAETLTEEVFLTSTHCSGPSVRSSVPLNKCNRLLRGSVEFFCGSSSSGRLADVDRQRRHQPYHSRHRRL
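Steps: dispense cruzain (1.5 nM final) in acetate buffer pH 5.5 with DTT and 0.01% Triton X-100; pin-transfer compounds; incubate 15 min RT; add Z-FR-AMC (2 uM final); read fluorescence every 30 s, using the 60 s intensity change.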
Cruzain inh noDet: blocks cruzain activity in detergent-free assay | Potency, µM, without a hit: max response, negative = inhibition, usual class: inhibitors | 200,000 tested, 2.3% active | P25779 | purified cruzain, Z-FR-AMC fluorescence, no detergent;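 note: plate controls were enzyme without inhibitor for no effect and buffer without enzyme for full effect; nearly all actives have a fitted effect of over 40% in size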
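Detergent-free condition (0.00005% Triton X-100) in acetate buffer pH 5.5 with DTT. 1.5 nM enzyme and compound were pre-mixed 15 min, then 2 uM Z-FR-AMC substrate added; reaction progress from fluorescence change between first and third reads (60 s).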
* = called active by the depositor; ? = inconclusive. Calls come from the whole dose curve; as a rule, active = well fitted curve in the direction sought with a large enough effect; inconclusive = small, poorly fitted or top-dose-only effect, or another doubt; inactive = no such curve, though single readings can be large; an effect the other way counts as inactive or inconclusive. Potency is the fitted concentration of half-maximal effect.

SMILES	Cruzain Triton	Cruzain inh noDet
CCc1ccc(/C=C(\Cl)c2nc3cc(Cl)ccc3c(=O)[nH]2)cc1	0%	10µM*
COc1ccc(-c2nc(CSCC(=O)NCCC(C)C)c(C)o2)cc1OC	2%	-6%
CCOC(=O)c1c(NC(=O)c2ccccc2Br)sc2c1CCc1ccccc1-2	-6%	16µM*
COc1ccc(CCC(=O)NCc2ccc3c(c2)CCN3C(=O)c2cccc(C)c2)cc1	-3%	21%
COc1cccc(-c2nnc3sc(-c4ccccc4)nn23)c1	-8%	?
Cc1ccc(N2C(=O)C3C(C(=O)c4ccccc4)=NN(c4ccccc4)C3C2=O)cc1 (stereo unspecified)	-7%	16µM*
Oc1ccc(NCc2ccc(OCc3ccccc3)cc2)cc1	-16%	-15%
COc1ccc(NC(=O)CSc2nncn3c2cc2occc23)c(OC)c1	-6%	-2%
O=C(Nc1nc(-c2ccc(S(=O)(=O)N3CCCC3)cc2)cs1)C1COc2ccccc2O1 (stereo unspecified)	2%	10µM*
Cc1nc(NC(=O)c2ccccc2)sc1-c1csc(Nc2ccc(Cl)cc2Cl)n1	0%	7.9µM*
c1ccc(N/N=C(\Cc2nc3ccccc3[nH]2)c2ccccc2)cc1	-16%	-28%
CCCOc1ccc(/C=N/NC(=S)Nc2ccccc2[N+](=O)[O-])c(O)c1	-5%	4µM*
Cc1c2cnn(CC(=O)NC(C)C)c(=O)c2c(C)n1Cc1ccccc1Cl	0%	-1%
O=C(Nc1ccccc1F)c1cnc(N2CCCCC2)c2ccccc12	-9%	1%
COc1ccc(OC)c(CNS(=O)(=O)c2ccc3c(c2)oc(=O)n3C)c1	2%	3%
CN(C)c1ccc(C(CNS(=O)(=O)c2ccccc2)N2CCc3ccccc32)cc1 (stereo unspecified)	-2%	16µM*
O=C(NCC1CCCO1)c1c[nH]c2ccc(S(=O)(=O)Nc3cccc(C(F)(F)F)c3)cc2c1=O (stereo unspecified)	-12%	22%
CC1CCN(c2csc3ccc(F)cc3c2=O)CC1	-7%	2%
CCc1c(C)sc(NC(=O)c2cc(-c3ccc(OC)c(OC)c3)on2)c1C#N	-4%	-8%
CCCc1cc(N2CCN(c3cc(Cl)ccc3C)CC2)n2cnnc2n1	-1%	-6%
O=C(Nc1ccccc1-c1nnn(CC(=O)N2CCCc3ccccc32)n1)c1ccc(Cl)cc1	-6%	32µM*
Cc1cccc(NC(=O)CSc2nc3ccc(NC(=O)c4ccco4)cc3s2)c1	-7%	2%
Cc1coc2c(C)c3oc(=O)c(CCC(=O)NCCc4ccc(Cl)cc4)c(C)c3cc12	-2%	-5%
CCc1ccc(S(=O)(=O)/N=C2/C=C(Sc3ncn[nH]3)C(=O)c3ccccc32)cc1	-14%	25µM*
COC(=O)c1sccc1NC(=O)c1cc(-c2ccc(C)cc2)nc2ccccc12	-4%	?
SMILES	Cruzain Triton	Cruzain inh noDet
COc1ccc(-c2cccc(NS(=O)(=O)c3ccc(C)s3)c2)nn1	-4%	-6%
Cn1c(-c2ccc(S(=O)(=O)N3CCCC3)cc2)csc1=Nc1ccc(Cl)c(Cl)c1	-3%	-1%
CCN1c2ccccc2-c2nc(SCC(=O)Nc3ccc(C)c(Cl)c3)ncc2S1(=O)=O	-1%	?
N#CC(C#N)=NNc1ccc2cn[nH]c2c1	-18%	?
COc1ccc(-c2nc3sc(CCNC(=O)c4ccco4)c(C)n3n2)cc1	-2%	3%
CSc1cccc(NC(=O)C2CCCN(C(=O)c3cnn(-c4ccc(F)cc4)c3-n3cccc3)C2)c1 (stereo unspecified)	-7%	?
CC(C)CCNC(=O)c1cnc2sc(N3CCCCC3)nn2c1=O	-5%	-6%
CCN(CC)c1ccc(/C=c2\sc3nnc(-c4ccccc4Cl)n3c2=O)cc1	1%	13µM*
COc1ccc(-c2[nH]n(-c3ccc([N+](=O)[O-])cc3)c(=O)c2C=NCc2ccncc2)cc1	-4%	?
Cc1cc(NC(=O)CSc2nc3ccccc3s2)no1	1%	32µM*
CCC(=O)NC(=S)Nc1ccc(NC(=O)c2ccc(C)c([N+](=O)[O-])c2)cc1	-3%	10µM*
COc1cccc(C2=Nc3cccc4cccc(c34)N2)c1	-7%	16µM*
CC(=O)Nc1c2c(nn1-c1ccc(C)cc1C)CSC2	-2%	2%
COc1ccc(-c2nn3c(-c4ccc(F)cc4)nnc3s2)cc1	2%	?
O=C(OCc1cc(=O)n2nc(-c3cccs3)sc2n1)c1cccc(F)c1	-3%	1%
C#CCOCCOCCOCCNc1nc(N2CCN(C(=O)Cn3cc(CCCN=C(N)N)nn3)CC2)nc(N2CCN(C(=O)[C@H]([C@@H](C)CC)n3cc(CCCN=C(N)N)nn3)CC2)n1	25µM*	20µM*
O=C(Nc1ccc(SC(F)F)cc1)c1cc(-c2ccc3c(c2)OCCO3)on1	0%	7.9µM*
Cc1ccc(S(=O)(=O)N/N=C/c2ccc(OCC(=O)Nc3ccccc3Cl)cc2)cc1	0%	25µM*
CC(C)Oc1ccc(CNC(=O)c2cc3ccccn3n2)cc1	-1%	-13%
CCOC(=O)c1c(-c2ccc(C)o2)csc1NC(=S)NC(=O)c1cccs1	-1%	25µM*
Cc1oc2ccc(O)c(CN3CCCC(C)C3)c2c1C(=O)Nc1ccccc1 (stereo unspecified)	-4%	-9%

Screens (PubChem BioAssay)
